Our source for the growth inhibition values is PubChem BioAssay (NCI).

SMILES strings stand for the structures. Compounds without any hit were thinned out: in the full panel of roughly 79,000, 15% have a hit. A number with no mark means an inactive call. Active and inactive are the calls of the source. Rule as the data show it: active = growth inhibition above about 70%; inactive = the rest.

Test [1] is described as follows: NCI Yeast Anticancer Drug Screen. Data for the rad50 strain (AID 155).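 Also: 0% = growth of vehicle-only cultures of the same strain.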 Conditions: S. cerevisiae rad50 strain growth inhibition; at 50.0 µM; stronger effect = higher value. An outline of the steps:
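A DNA repair-deficient yeast mutant serves as the test organism; compound-induced growth inhibition is calculated against vehicle-treated cells.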

A short description of test [2]: NCI Yeast Anticancer Drug Screen. Data for the mec2-1 strain (AID 157). The settings on record: S. cerevisiae mec2-1 strain, at 50.0 µM, stronger effect = higher value. The procedure, abridged: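 Each compound was tested on mec2-1 yeast, a strain altered in DNA damage repair or cell cycle control. Growth inhibition is reported relative to vehicle.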
The nature of test [3]: NCI Yeast Anticancer Drug Screen. Data for the sgs1 mgt1 strain (AID 161).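 Also: 0% = growth of cultures given vehicle only.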 The settings on record: S. cerevisiae sgs1 mgt1 strain, at 50.0 µM, stronger effect = higher value. An outline of the steps: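 Read-out: growth inhibition vs vehicle controls. Cells: mutant yeast strain deficient in DNA damage repair.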
Test [4] in a line: NCI Yeast Anticancer Drug Screen. Data for the cln2 rad14 strain (AID 165).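 Also: 0% = growth equal to vehicle treated cultures.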 Conditions: S. cerevisiae cln2 rad14 strain, at 50.0 µM, stronger effect = higher value. The procedure, abridged: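 Test compounds were added to cln2 rad14 yeast cultures; inhibition of growth was then determined by comparison with vehicle treatment.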
The nature of test [5]: NCI Yeast Anticancer Drug Screen. Data for the bub3 strain (AID 167). The settings on record: S. cerevisiae bub3 mutant strain, at 50.0 µM, stronger effect = higher value. An outline of the steps:
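Inhibition values come from growth of compound-treated mutant yeast normalised to vehicle-treated controls.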

Test [6] can be described thus: NCI Yeast Anticancer Drug Screen. Data for the mlh1 rad18 strain (AID 175). The settings on record: S. cerevisiae mlh1 rad18 strain growth inhibition; at 50.0 µM; stronger effect = higher value. An outline of the steps: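 Inhibition values reflect reduced growth of mutant yeast versus vehicle-treated controls following compound exposure; the mutations affect DNA damage repair.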

`CC(c1ccccc1)c1ccc2ccccc2c1C(=O)O` (stereo unspecified): the growth inhibition is 39.8% in test [1]; 43.2% in test [2]; 42.6% in test [3]; 82% (active) in test [4]; 29.6% in test [5]; 64.8% in test [6].
`CCc1cccc(C(C)(C)C)c1NC(=S)N/C=C(/C#N)C(N)=O`: the growth inhibition was 8.2% in test [1]; -7.45% in test [2]; 16.9% in test [3]; 13.7% in test [4]; -15.9% in test [5]; 11.8% in test [6].
Regarding `Cc1ccc(C)c(C(=O)c2ccccc2)c1C(=O)O`, the growth inhibition in test [1] is -24.6%; in test [2], 7.8%; in test [3], 12.8%; in test [4], -29.9%; in test [5] it was 7.7%; in test [6] it was -4.15%.
For `C1=C/CCC2OC2CC/C=C/CC/1` (stereo unspecified), the growth inhibition in test [1] is -9.8%; in test [2] it was -55.2%; in test [3], -24.8%; in test [4], 11.8%; in test [5], -29.2%; in test [6], -4.2%.
Take `OCC(O)C(OC1OC(CO)C(O)C(O)C1O)c1nn(-c2ccc(F)cc2)c2nc3cc(Cl)c(Cl)cc3cc12` (stereo unspecified): the growth inhibition in test [1] was 13.6%; in test [2] it was -10.1%; in test [3] it was -26.8%; in test [4] it was 29.9%; in test [5], 6.45%; in test [6] it was -1.55%.
As to `COC(=O)C(C(C[N+](=O)[O-])c1ccco1)=P(c1ccccc1)(c1ccccc1)c1ccccc1` (stereo unspecified), the growth inhibition in test [1] is 89.5% (active); in test [2] it was 5.25%; in test [3], 45.6%; in test [4], 8.15%; in test [5], 0.95%; in test [6], 25.1%.
Turning to `C=C(C#N)C1OCC2OC(C)(C)OC21` (stereo unspecified), the growth inhibition in test [1] is 3.7%; in test [2], -4%; in test [3], -0.35%; in test [4] it was 12.3%; in test [5], -4.8%; in test [6], -25.9%.
As for `Cc1ccc(CN(CCO)Cc2ccccc2)cc1`, the growth inhibition in test [1] was 1.75%; in test [2], 39%; in test [3], 28.1%; in test [4] it was 0.65%; in test [5], 43.1%; in test [6], 47.1%.
For `O=C1c2ccccc2C(=O)N1CC(F)(F)F`, the growth inhibition in test [1] is -11.9%; in test [2] it was -4.75%; in test [3], -9.5%; in test [4], 8.25%; in test [5], 5.6%; in test [6], -12.3%.
For the compound `O=C(O)C1=NN(c2ccc(S(=O)(=O)O)cc2)C(=O)C1N=Nc1ccc(S(=O)(=O)O)cc1` (stereo unspecified), the growth inhibition in test [1] is 7.3%; in test [2], -0.6%; in test [3] it was 17.1%; in test [4] it was 16.9%; in test [5], -1%; in test [6] it was 13%.
For the compound `OCCNc1ncnc2nc[nH]c12`, the growth inhibition in test [1] was -17.9%; in test [2], -3.5%; in test [3] it was -12.5%; in test [4], 65.5%; in test [5], -46.5%; in test [6], 2.5%.
For `Nc1ccc(F)cc1C(F)(F)F`, the growth inhibition was 6.65% in test [1]; -45% in test [2]; -4.55% in test [3]; -7.75% in test [4]; -8.05% in test [5]; 23% in test [6].
As to `O=C1C(=Cc2ccc([N+](=O)[O-])cc2)C(=O)c2ccccc21`, the growth inhibition was 28.9% in test [1]; 36.6% in test [2]; 22.1% in test [3]; 24.1% in test [4]; 0.15% in test [5]; 85.5% (active) in test [6].
In the case of `Nc1ncnc2c1S(=O)(=O)NCN2`, the growth inhibition in test [1] was 5.05%; in test [2] it was -15.8%; in test [3] it was 0.45%; in test [4] it was -17.3%; in test [5], -3.15%; in test [6], -11.7%.
As for `CC(=O)Nc1ccc(O)c(C(=O)O)c1`, the growth inhibition is -8.6% in test [1]; 7.3% in test [2]; -8.55% in test [3]; -6% in test [4]; 24.1% in test [5]; -24.4% in test [6].
In the case of `CC(=O)Oc1ccccc1/C=C1\N=C(c2ccccc2)OC1=O`, the growth inhibition is -5.25% in test [1]; 2.25% in test [2]; 1.85% in test [3]; -30.2% in test [4]; -5.25% in test [5]; -6.4% in test [6].
For `CN(C)NC(=O)Nc1ccc2ccccc2c1`, the growth inhibition in test [1] was -39.4%; in test [2], -30.7%; in test [3] it was -8.55%; in test [4] it was -41%; in test [5], -24.2%; in test [6], -24.4%.
As to `CC(C)Oc1ccc(N2C(=O)C(C)CNC2=S)cc1` (stereo unspecified), the growth inhibition was -13.9% in test [1]; -1.9% in test [2]; -1.3% in test [3]; 4.9% in test [4]; 6.4% in test [5]; -8.55% in test [6].
For `Cc1cc(C)c(C)c(CC(C)(COS(C)(=O)=O)COS(C)(=O)=O)c1C`, the growth inhibition was 8.6% in test [1]; 11% in test [2]; 27.1% in test [3]; 39.2% in test [4]; 5.85% in test [5]; 28.1% in test [6].
On to `CC(=O)/C=C/C=C\C=C/N=C(c1ccccc1)c1ccccc1`, for which the growth inhibition in test [1] is -7.5%; in test [2] it was -1.1%; in test [3] it was -2.7%; in test [4], 3%; in test [5], 26.1%; in test [6] it was -3.85%.
With `CCCCC(CC)CN(CC(CC)CCCC)C1C=CCCC1` (stereo unspecified), the growth inhibition in test [1] was 3.6%; in test [2], -10.3%; in test [3], 7.9%; in test [4] it was -36.8%; in test [5], 6.5%; in test [6], 2.7%.
